Growth data for 40 compounds are collected here from PubChem BioAssay (NCI).

Compounds without any hit were thinned out: in the full panel of roughly 83,000, 20% have a hit.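 In brief: 96-well plates, 48 h treatment, single concentration, percent growth endpoint.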 Active and inactive are the calls of the source. How the source made its calls: active means growth percent below 10; inactive means the rest.

One experiment has as its system SK-MEL-28 melanoma. The experiment in a line: NCI-60 one-dose screen, 48 h (100 = growth as untreated, 0 = no growth, -100 = all killed). The settings on record: 10 µM unless noted.
Regarding `CCN(CC)CCOc1ccc(-c2c(-c3ccccc3)c(=O)oc3ccccc23)cc1`, the growth was 98.6% (inactive).

With `COc1ccc2c(O)c(/C=C3\N=Nc4ccccc43)oc2c1C[C@@H]1CCNC[C@H]1F`, the growth was -70.2% (active). Still for that read-out and setting: the figure for `COc1cc(OC)cc(C2=C3CC[C@@H]4[C@H](CC[C@]5(C)C(=O)CC[C@@H]45)C3=CC3C(O)c4cccnc4N4C(=O)COC234)c1` (some centres not stated) is 115% (inactive); for `CC(=O)N1N=C(c2ccc(Nc3nc(Nc4ccc(Cl)cc4)nc(Nc4ccc(Cl)cc4)n3)cc2)CC1c1ccco1` (configuration not stated) it is 111% (inactive); for `CCS/C(Nc1ccccc1)=C(\C#N)C(=O)N/N=C/c1ccc(Cl)cc1Cl` it is 60.5% (inactive). On the same count and under the same terms, for `CCOC(=O)C(=Cc1cccc(Cl)c1)C(=O)OCC` the value was -39% (active); for `CN[C@]12CC3(C=CC(=O)C=C3)O[C@@]1(Cc1ccc(OC)cc1)N(C)C(=O)N2`, 18.1% (inactive).

A further experiment deals with SK-MEL-2 melanoma. The description is as above. The settings on record: 10 µM unless noted.
On to `Cn1cc(-c2csc(-c3ccc(Cl)cc3)n2)c2cccnc21`, for which the growth was -22% [100 µM] (active).

On to `COc1cc(-c2nc(SCCC(C)C)nc(Nc3ccccc3Cl)c2C#N)cc(OC)c1OC`, for which the growth was 101% (inactive).

`CCn1c(=S)[nH]c2c(=O)n(C)c(=O)n(C)c21`: the growth is 103% (inactive). For `c1ccc(CNc2c3ccccc3nc3ccccc23)cc1`, the growth is 60.8% (inactive).

As to `COCCn1c(-c2csc(-c3cn(C)c4ccc(OC)cc34)n2)cc2cccnc21`, the growth is 54% (inactive). Still for that read-out and setting: the figure for `CCOC(=O)CSc1ncnc2c1c(-c1ccccc1)c(-c1ccccc1)n2-c1ccc(C)cc1` is 82.4% (inactive); for `COc1cc2oc(-c3cccc(NC(=O)c4cccc(Br)c4)c3)cc(=O)c2c(OC)c1OC` it is 54% (inactive). The same measure, in the same setting: the figure for `Cc1ccc(Cl)cc1Nc1nc(C(F)(F)F)ccc1C(=O)N/N=C/c1cccnc1` is -5.85% (active). Same read-out and setting: the figure for `Cn1c(=O)c2c(nc(NC3=NS(=O)(=O)c4ccccc43)n2CC(=O)N2CCc3ccccc32)n(C)c1=O` is 106% (inactive); for `Cc1cccc(Cl)c1NC(=O)c1ccc2nc(NC(=O)NCCN(C)C)sc2c1` it is 103% (inactive). On to `CCOC(=O)c1c(C)nc2c(c1N)CC(=O)N2Cc1cc(F)cc(Cl)c1`, for which the growth is 118% (inactive). Still for that read-out and setting: the figure for `COC(C(=O)[C@@H](O)[C@@H](C)O)[C@@H]1Cc2cc3cc(O[C@H]4C[C@@H](O[C@H]5C[C@@H](O)[C@H](O)C(C)O5)[C@H](O)C(C)O4)cc(O)c3c(O)c2C(=O)[C@H]1O[C@H]1C[C@@H](O[C@H]2C[C@@H](O[C@H]3C[C@@H](OC)[C@H](O)C(C)O3)[C@@H](O)C(C)O2)[C@H](O)C(C)O1` (some centres not stated) is 33.2% (inactive); for `CN([O-])c1nc(N(C)[O-])nc(N2CCOCC2)n1.CN([O-])c1nc(N(C)[OH2+])nc(N2CCOCC2)n1.[Fe+3]` it is 84.9% [100 µM] (inactive). The same measure, in the same setting: the figure for `CCOP(=O)(OCC)c1nc(-c2ccccc2)oc1NCc1cccnc1` is 111% (inactive); for `CCn1c(SCC(=O)c2ccc(Br)cc2)nnc1-c1ccncc1` it is 104% (inactive); for `CCCCNc1ccc(C#N)c(OCCN(CC)CC)c1` it is 105% (inactive).

As to `N#Cc1c(-c2ccc(Cl)cc2)nc(NN=Cc2cccc(O)c2)nc1N1CCOCC1`, the growth was 91.5% (inactive). Still for that read-out and setting: for `CS(=O)(=O)Nc1cc(-c2ccc3ncnc(Nc4c(Cl)ccc5c4OCO5)c3c2)cnc1Cl` the value was -65.7% (active).

Turning to `Fc1cccc(CNc2c3ccccc3nc3ccccc23)c1F`, the growth was 107% (inactive). On the same count and under the same terms, the figure for `COC(=O)CNC(=O)[C@H](Cc1ccccc1)NCc1ccncc1` is 95.3% (inactive); for `O=C(NCCCN1CCOCC1)c1cccc(N2C(=O)/C(=C/c3ccc(F)cc3)SC2=S)c1` it is 109% (inactive); for `O=[N+]([O-])/C(=C/C=C/c1ccccc1)c1ccccc1` it is 86.5% (inactive). Turning to `Cn1cc(-c2csc(-c3c[nH]c4ccc(Br)cc34)n2)c2cnccc21`, the growth was -65.7% (active). Same read-out and setting: the figure for `C=C(C)[C@@H]1CC[C@]2(C(=O)N3CCN(C)CC3)CC[C@]3(C)[C@H](CC[C@@H]4[C@@]5(C)CC(=C/c6ccncc6)/C(=N/O)C(C)(C)[C@@H]5CC[C@]43C)[C@@H]12` is 83.8% (inactive); for `COc1cc(N2C(=O)[C@H](O)C2c2ccc(SC)cc2)cc(OC)c1OC` (some centres not stated) it is 16.6% (inactive); for `CCCCC(=O)c1ccco1` it is 98.6% (inactive). Still for that read-out and setting: the figure for `C=C(C)[C@@H]1CC[C@]2(C)[C@H](CC=C3[C@@H]4[C@H](C)[C@@H](C)CC[C@]4(CO)CC[C@]32C)[C@@]1(C)CCCN` is -24.7% (active); for `COc1ccc2[nH]cc(-c3nc(-c4c[nH]c5ccncc45)cs3)c2c1` it is 84.7% (inactive); for `Oc1ccc(CN2CCC(N3CCCCC3)CC2)c2cccnc12` it is 2.95% (active). The same measure, in the same setting: for `CC(C)(C)c1cc(-c2nc3ccc(N4CCN(S(C)(=O)=O)CC4)cc3[nH]2)cc(C(C)(C)C)c1O` the value was 94% (inactive); for `COc1ccc2c(c1)c(-c1noc(C(=O)c3cn(C)c4ccc(Br)cc34)n1)cn2C`, 93.9% (inactive).

As to `C[C@H](NC(=O)[C@@H](C)N)[C@H](Oc1ccc2c(cnn2-c2ccc(F)cc2)c1)c1ccc2c(c1)OCCO2`, the growth was 65.8% (inactive). On the same count and under the same terms, the figure for `C=C(C)[C@@H]1CC[C@]2(C(=O)O)CC[C@]3(C)[C@H](CC[C@@H]4[C@@]5(C)C[C@@H](Cc6cn(CCO[C@@H]7O[C@H](COC(C)=O)[C@H](OC(C)=O)[C@H](OC(C)=O)[C@H]7OC(C)=O)nn6)[C@H](O)C(C)(C)[C@@H]5CC[C@]43C)[C@@H]12` is 67.2% (inactive); for `CCN(CC)CCOc1ccc(-c2c(-c3ccccc3)c(=O)oc3ccccc23)cc1` it is 82.5% (inactive); for `COc1ccc2c(O)c(/C=C3\N=Nc4ccccc43)oc2c1C[C@@H]1CCNC[C@H]1F` it is 96.9% (inactive).

Regarding `COc1cc(OC)cc(C2=C3CC[C@@H]4[C@H](CC[C@]5(C)C(=O)CC[C@@H]45)C3=CC3C(O)c4cccnc4N4C(=O)COC234)c1` (some centres not stated), the growth is 108% (inactive).

`CC(=O)N1N=C(c2ccc(Nc3nc(Nc4ccc(Cl)cc4)nc(Nc4ccc(Cl)cc4)n3)cc2)CC1c1ccco1` (configuration not stated): the growth was 77.7% (inactive).

For the compound `CCS/C(Nc1ccccc1)=C(\C#N)C(=O)N/N=C/c1ccc(Cl)cc1Cl`, the growth is 28.3% (inactive).

In the case of `CCOC(=O)C(=Cc1cccc(Cl)c1)C(=O)OCC`, the growth is 25.3% (inactive). Turning to `CN[C@]12CC3(C=CC(=O)C=C3)O[C@@]1(Cc1ccc(OC)cc1)N(C)C(=O)N2`, the growth is 70.7% (inactive).
